# Measurements from PMC7862700, “An all-to-all approach to the identification of sequence-specific readers for epigenetic DNA modifications on cytosine”.
# Experiments:
# Test in all cases: DAPPL (digital affinity profiling via proximity ligation, sequencing); 10 mM Tris-HCl pH 7.5, 50 mM NaCl, 1 mM DTT, 4% glycerol, room temperature, 30 min; GST-TFs on glutathione beads, 16-mer random dsDNA library, 0.1% formaldehyde crosslink after washing; high values mean tight binding
# FLI1 = biological target: T1, FLI1 (Homo sapiens, UniProt Q01543 1-452); settings: protein: recombinant; tags: N-terminal GST; dsDNA, one strand shown
# T1 sequence: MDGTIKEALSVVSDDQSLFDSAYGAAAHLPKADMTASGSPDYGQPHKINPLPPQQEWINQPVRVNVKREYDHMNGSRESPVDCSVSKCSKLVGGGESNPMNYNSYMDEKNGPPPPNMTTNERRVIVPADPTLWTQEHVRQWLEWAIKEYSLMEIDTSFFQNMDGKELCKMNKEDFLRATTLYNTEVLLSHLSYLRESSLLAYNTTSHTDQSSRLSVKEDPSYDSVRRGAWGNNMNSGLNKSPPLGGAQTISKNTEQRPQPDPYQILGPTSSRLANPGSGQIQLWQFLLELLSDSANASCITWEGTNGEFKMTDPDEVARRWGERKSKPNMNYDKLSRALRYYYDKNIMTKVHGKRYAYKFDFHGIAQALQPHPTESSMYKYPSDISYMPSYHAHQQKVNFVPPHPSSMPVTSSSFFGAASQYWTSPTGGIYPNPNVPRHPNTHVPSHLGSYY
# Summary of the method: (§1)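 The binding signal reported is, for every hexamer, its read frequency for a factor over its read frequency for the tag-only sample. Reads came from pools of yeast-expressed, GST-fused human transcription factors on glutathione beads, barcoded with DNA and mixed with that sample, which were incubated with 200 nmole of a random double-stranded 16-mer DNA library in Tris/NaCl/DTT/glycerol buffer at room temperature for 30 min. After washing, the pools were crosslinked with 0.1% formaldehyde, proximity-ligated with BsaI/T4 ligase for 1 h at 37 °C, PCR-amplified and sequenced on an Illumina NextSeq500.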
# ELK1 = biological target: T2, ELK1 (Homo sapiens, UniProt P19419 1-428); settings: protein: recombinant; tags: N-terminal GST; dsDNA, one strand shown
# T2 sequence: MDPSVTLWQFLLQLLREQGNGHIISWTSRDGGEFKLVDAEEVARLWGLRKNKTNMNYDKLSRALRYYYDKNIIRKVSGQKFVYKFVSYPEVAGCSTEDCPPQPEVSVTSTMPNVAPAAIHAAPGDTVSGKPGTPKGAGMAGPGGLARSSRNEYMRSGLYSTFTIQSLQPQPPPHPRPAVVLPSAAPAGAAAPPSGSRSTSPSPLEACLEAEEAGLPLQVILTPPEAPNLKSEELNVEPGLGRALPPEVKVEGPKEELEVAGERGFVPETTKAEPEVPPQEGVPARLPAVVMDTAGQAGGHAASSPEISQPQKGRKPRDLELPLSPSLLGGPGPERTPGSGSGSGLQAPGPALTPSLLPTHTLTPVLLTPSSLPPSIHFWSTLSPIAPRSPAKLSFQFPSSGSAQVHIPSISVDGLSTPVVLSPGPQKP
# Summary of the method: as §1
# GABPA = biological target: T3, GABPA (Homo sapiens, UniProt Q06546 1-454); settings: protein: recombinant; tags: N-terminal GST; dsDNA, one strand shown
# T3 sequence: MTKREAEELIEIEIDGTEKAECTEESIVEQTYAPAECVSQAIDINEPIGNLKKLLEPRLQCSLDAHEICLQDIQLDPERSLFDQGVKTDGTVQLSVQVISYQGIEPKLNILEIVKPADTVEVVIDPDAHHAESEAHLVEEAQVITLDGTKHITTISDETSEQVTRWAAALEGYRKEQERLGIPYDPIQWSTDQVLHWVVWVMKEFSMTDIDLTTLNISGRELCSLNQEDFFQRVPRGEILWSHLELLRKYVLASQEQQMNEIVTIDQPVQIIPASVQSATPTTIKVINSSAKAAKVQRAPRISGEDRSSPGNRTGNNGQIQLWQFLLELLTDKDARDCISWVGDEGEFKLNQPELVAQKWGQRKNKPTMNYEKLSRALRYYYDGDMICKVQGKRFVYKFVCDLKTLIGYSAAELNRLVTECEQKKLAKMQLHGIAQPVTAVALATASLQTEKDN
# Summary of the method: as §1
# ERG = biological target: T4, ERG (Homo sapiens, UniProt P11308 1-479); settings: protein: recombinant; tags: N-terminal GST; dsDNA, one strand shown
# T4 sequence: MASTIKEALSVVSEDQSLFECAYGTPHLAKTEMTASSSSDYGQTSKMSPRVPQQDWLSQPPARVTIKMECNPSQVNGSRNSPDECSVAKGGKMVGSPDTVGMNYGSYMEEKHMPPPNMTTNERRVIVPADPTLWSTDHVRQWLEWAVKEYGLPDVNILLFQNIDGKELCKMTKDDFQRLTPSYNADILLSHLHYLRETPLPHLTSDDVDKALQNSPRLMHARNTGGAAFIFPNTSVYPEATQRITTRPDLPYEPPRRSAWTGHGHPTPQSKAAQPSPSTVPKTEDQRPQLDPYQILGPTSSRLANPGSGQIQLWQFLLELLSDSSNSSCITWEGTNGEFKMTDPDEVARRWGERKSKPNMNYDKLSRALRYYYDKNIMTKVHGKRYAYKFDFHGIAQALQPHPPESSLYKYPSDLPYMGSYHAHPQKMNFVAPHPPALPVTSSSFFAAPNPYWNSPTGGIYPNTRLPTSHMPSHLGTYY
# Summary of the method: as §1
# ELF1 = ELF1 (Homo sapiens, UniProt P32519 1-619); settings: protein: recombinant; tags: N-terminal GST; dsDNA, one strand shown
# Summary of the method: as §1
# EHF = biological target: T5, EHF (Homo sapiens, UniProt Q9NZC4 1-300); settings: protein: recombinant; tags: N-terminal GST; dsDNA, one strand shown
# T5 sequence: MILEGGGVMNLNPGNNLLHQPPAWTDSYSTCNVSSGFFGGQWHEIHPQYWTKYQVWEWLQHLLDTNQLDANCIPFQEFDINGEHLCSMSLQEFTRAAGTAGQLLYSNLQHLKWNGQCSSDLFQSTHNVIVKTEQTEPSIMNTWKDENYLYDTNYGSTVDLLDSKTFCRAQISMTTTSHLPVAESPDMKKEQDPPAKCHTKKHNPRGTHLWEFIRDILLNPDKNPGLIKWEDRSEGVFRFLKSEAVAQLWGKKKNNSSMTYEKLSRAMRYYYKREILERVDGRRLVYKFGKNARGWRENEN
# Summary of the method: as §1
# SPI1 = SPI1 (Homo sapiens, UniProt P17947 1-270); settings: protein: recombinant; tags: N-terminal GST; dsDNA, one strand shown
# Summary of the method: as §1
# SPIB = SPIB (Homo sapiens, UniProt Q01892 1-262); settings: protein: recombinant; tags: N-terminal GST; dsDNA, one strand shown
# Summary of the method: as §1
# ELK3 = biological target: T6, ELK3 (Homo sapiens, UniProt P41970 1-407); settings: protein: recombinant; tags: N-terminal GST; dsDNA, one strand shown
# T6 sequence: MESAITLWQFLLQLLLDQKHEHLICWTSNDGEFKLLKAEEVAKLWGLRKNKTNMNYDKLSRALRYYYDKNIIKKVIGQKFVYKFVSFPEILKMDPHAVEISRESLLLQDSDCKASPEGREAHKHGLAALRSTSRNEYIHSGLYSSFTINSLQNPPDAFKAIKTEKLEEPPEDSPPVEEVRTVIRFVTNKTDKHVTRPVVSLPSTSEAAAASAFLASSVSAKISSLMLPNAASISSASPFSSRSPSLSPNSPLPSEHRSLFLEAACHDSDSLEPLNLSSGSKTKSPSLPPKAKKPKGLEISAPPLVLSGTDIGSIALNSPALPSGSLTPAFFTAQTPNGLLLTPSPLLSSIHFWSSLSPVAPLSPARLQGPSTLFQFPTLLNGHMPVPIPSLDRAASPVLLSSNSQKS
# Summary of the method: as §1
# FEV = biological target: T7, FEV (Homo sapiens, UniProt Q99581 1-238); settings: protein: recombinant; tags: N-terminal GST; dsDNA, one strand shown
# T7 sequence: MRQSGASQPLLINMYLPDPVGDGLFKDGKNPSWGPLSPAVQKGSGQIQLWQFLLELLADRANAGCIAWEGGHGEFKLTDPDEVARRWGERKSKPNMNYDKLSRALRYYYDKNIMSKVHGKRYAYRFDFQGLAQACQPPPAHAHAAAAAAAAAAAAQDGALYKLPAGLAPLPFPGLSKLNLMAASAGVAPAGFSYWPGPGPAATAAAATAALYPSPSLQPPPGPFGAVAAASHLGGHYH
# Summary of the method: as §1
# ETV5 = ETV5 (Homo sapiens, UniProt P41161 1-510); settings: protein: recombinant; tags: N-terminal GST; dsDNA, one strand shown
# Summary of the method: as §1
# HSF1 = HSF1 (Homo sapiens, UniProt Q00613 1-529); settings: protein: recombinant; tags: N-terminal GST; chain copies: 3; dsDNA, one strand shown
# Summary of the method: as §1
# SPIC = biological target: T8, SPIC (Homo sapiens, UniProt Q8N5J4 1-248); settings: protein: recombinant; tags: N-terminal GST; dsDNA, one strand shown
# T8 sequence: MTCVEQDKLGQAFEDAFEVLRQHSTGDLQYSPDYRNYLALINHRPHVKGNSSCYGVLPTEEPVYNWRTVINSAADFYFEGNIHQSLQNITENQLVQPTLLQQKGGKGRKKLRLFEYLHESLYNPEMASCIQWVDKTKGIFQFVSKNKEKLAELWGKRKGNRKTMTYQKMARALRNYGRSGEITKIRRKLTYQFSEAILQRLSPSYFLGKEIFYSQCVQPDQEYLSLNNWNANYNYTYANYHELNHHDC
# Summary of the method: as §1
# ELF4 = ELF4 (Homo sapiens, UniProt Q99607 1-663); settings: protein: recombinant; tags: N-terminal GST; dsDNA, one strand shown
# Summary of the method: as §1
# ELK4 = biological target: T9, ELK4 (Homo sapiens, UniProt P28324-2 1-405); settings: protein: recombinant; tags: N-terminal GST; dsDNA, one strand shown
# T9 sequence: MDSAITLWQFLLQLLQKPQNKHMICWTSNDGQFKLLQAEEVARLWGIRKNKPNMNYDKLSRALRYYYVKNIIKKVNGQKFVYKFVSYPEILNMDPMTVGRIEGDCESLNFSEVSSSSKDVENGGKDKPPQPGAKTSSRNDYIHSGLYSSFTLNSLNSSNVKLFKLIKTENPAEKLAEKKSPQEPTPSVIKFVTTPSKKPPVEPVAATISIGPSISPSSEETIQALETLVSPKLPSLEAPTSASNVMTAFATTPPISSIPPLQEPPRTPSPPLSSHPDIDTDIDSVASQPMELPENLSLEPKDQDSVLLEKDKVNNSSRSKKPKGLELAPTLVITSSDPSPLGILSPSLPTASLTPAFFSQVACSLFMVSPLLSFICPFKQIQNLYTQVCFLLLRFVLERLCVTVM
# Summary of the method: as §1
# ETV2 = biological target: T10, ETV2 (Homo sapiens, UniProt O00321 1-342); settings: protein: recombinant; tags: N-terminal GST; dsDNA, one strand shown
# T10 sequence: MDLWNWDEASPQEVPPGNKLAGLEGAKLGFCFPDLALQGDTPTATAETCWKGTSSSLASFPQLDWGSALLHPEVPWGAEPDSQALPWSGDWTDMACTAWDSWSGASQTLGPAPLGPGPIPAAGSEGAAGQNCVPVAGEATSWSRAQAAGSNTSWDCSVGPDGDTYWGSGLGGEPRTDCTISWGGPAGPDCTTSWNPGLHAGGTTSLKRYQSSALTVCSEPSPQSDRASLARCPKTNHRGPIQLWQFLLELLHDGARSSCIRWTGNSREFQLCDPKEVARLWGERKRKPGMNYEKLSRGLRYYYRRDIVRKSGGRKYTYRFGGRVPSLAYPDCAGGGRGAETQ
# Summary of the method: as §1
# ELF3 = biological target: T11, ELF3 (Homo sapiens, UniProt P78545 1-371); settings: protein: recombinant; tags: N-terminal GST; dsDNA, one strand shown
# T11 sequence: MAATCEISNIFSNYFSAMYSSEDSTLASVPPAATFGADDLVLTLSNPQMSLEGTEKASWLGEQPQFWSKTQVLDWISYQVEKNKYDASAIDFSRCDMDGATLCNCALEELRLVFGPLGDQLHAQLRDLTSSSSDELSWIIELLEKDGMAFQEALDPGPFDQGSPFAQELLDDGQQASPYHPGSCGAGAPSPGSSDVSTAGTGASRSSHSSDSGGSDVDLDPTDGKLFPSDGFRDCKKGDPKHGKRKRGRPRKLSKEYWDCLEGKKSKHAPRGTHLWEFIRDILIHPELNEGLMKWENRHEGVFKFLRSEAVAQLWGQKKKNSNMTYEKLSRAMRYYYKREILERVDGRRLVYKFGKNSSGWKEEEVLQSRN
# Summary of the method: as §1
# ETV1 = ETV1 (Homo sapiens, UniProt P50549 1-477); settings: protein: recombinant; tags: N-terminal GST; dsDNA, one strand shown
# Summary of the method: as §1
# Chain of ETV1 (P50549 whole entry): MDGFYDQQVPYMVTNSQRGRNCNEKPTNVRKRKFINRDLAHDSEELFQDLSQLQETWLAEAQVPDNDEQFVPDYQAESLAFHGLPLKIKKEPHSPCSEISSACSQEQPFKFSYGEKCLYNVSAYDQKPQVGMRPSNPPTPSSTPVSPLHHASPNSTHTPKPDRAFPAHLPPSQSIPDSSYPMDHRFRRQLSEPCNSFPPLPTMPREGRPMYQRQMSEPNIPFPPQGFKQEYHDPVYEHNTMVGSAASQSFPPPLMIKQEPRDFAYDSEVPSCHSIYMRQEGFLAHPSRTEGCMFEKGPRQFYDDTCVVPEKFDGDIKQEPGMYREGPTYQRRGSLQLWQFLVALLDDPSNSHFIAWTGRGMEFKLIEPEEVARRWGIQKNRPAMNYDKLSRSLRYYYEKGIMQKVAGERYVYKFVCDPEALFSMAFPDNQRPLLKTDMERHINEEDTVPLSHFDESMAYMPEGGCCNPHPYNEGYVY
# Chain of ELF1 (P32519 whole entry): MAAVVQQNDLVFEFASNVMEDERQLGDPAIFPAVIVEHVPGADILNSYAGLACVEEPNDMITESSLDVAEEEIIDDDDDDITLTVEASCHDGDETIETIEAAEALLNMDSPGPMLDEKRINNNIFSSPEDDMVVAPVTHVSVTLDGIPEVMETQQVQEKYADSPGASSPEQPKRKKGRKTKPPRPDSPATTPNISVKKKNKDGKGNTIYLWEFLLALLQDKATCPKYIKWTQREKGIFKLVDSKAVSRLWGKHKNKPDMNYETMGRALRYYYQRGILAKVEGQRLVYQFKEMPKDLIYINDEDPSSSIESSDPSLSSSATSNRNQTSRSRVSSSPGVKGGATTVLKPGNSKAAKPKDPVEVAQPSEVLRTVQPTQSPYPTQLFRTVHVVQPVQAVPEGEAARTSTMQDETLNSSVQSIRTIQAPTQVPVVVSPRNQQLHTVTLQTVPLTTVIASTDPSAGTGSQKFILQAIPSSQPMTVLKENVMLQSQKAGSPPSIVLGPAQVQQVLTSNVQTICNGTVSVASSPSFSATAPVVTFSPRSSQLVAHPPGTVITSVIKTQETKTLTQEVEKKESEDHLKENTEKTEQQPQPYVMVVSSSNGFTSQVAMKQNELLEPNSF
# Chain of SPIB (Q01892 whole entry): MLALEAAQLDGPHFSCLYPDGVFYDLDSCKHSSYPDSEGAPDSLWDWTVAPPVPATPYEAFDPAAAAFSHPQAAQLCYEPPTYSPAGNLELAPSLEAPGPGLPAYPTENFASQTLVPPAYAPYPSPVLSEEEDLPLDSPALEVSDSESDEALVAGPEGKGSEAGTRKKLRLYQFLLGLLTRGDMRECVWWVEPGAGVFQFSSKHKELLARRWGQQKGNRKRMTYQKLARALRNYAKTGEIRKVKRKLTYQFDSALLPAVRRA
# Chain of ELF4 (Q99607 whole entry): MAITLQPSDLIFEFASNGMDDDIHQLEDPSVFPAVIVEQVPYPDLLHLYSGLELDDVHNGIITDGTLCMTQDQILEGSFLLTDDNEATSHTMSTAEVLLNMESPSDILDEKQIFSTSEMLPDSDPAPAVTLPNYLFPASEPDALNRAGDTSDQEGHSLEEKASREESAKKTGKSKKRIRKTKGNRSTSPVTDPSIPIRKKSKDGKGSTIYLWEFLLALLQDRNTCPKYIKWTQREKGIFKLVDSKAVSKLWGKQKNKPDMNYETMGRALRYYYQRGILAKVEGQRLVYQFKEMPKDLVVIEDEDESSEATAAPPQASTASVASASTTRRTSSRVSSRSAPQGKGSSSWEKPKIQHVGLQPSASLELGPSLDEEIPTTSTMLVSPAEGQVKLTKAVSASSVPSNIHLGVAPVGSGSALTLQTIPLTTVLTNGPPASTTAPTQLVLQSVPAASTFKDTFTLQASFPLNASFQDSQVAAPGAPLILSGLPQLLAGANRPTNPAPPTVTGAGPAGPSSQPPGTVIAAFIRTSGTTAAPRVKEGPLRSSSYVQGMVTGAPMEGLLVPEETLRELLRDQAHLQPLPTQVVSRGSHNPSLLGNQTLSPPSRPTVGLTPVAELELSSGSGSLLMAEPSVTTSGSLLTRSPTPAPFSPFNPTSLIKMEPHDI
# Chain of ETV5 (P41161 whole entry): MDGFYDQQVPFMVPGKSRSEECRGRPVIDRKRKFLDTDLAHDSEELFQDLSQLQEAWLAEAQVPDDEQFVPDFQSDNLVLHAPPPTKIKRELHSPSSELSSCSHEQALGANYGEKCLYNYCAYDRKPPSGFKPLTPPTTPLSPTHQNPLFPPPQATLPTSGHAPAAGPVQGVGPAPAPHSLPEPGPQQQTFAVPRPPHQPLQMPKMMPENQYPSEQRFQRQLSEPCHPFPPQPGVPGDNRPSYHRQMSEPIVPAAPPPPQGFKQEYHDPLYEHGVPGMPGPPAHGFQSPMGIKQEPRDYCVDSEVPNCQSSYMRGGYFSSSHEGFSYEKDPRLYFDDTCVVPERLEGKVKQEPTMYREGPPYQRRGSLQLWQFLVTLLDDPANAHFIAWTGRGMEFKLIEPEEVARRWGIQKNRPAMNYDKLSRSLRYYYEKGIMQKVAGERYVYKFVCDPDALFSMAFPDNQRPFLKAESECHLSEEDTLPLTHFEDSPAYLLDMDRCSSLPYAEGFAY
# Chain of HSF1 (Q00613 whole entry): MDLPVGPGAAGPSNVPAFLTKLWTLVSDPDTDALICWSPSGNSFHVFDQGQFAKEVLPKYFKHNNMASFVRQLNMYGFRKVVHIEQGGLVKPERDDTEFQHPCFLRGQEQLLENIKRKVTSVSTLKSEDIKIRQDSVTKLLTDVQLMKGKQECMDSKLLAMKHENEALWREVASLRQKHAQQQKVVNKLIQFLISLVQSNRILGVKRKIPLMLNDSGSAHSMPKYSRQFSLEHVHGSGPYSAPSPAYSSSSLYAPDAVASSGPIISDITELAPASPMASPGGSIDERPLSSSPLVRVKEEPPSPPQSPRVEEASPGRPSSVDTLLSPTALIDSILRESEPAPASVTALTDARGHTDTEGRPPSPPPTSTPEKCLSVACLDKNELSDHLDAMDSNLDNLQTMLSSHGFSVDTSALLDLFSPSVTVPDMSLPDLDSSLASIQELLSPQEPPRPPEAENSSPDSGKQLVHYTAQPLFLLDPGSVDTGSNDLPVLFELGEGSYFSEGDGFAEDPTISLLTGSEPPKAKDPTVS
sequence,measurement,setting,value
TGCCTG,binding signal,FLI1,"1.17 fold enrichment (6-mer frequency, TF over GST control)"
same,binding signal,ELK1,"1.27 fold enrichment (6-mer frequency, TF over GST control)"
same,binding signal,GABPA,"1.32 fold enrichment (6-mer frequency, TF over GST control)"
same,binding signal,ERG,"1.32 fold enrichment (6-mer frequency, TF over GST control)"
same,binding signal,ELF1,"1.33 fold enrichment (6-mer frequency, TF over GST control)"
same,binding signal,EHF,"1.36 fold enrichment (6-mer frequency, TF over GST control)"
same,binding signal,SPI1,"1.26 fold enrichment (6-mer frequency, TF over GST control)"
same,binding signal,SPIB,"1.29 fold enrichment (6-mer frequency, TF over GST control)"
same,binding signal,ELK3,"1.59 fold enrichment (6-mer frequency, TF over GST control)"
same,binding signal,FEV,"1.16 fold enrichment (6-mer frequency, TF over GST control)"
same,binding signal,ETV5,"1.37 fold enrichment (6-mer frequency, TF over GST control)"
same,binding signal,HSF1,"1.05 fold enrichment (6-mer frequency, TF over GST control)"
same,binding signal,SPIC,"1.32 fold enrichment (6-mer frequency, TF over GST control)"
same,binding signal,ELF4,"1.22 fold enrichment (6-mer frequency, TF over GST control)"
same,binding signal,ELK4,"1.25 fold enrichment (6-mer frequency, TF over GST control)"
same,binding signal,ETV2,"1.2 fold enrichment (6-mer frequency, TF over GST control)"
same,binding signal,ELF3,"1.05 fold enrichment (6-mer frequency, TF over GST control)"
same,binding signal,ETV1,"1.49 fold enrichment (6-mer frequency, TF over GST control)"
